Screening data as filed in PubChem BioAssay.
Sampled rows, rich in hits. Any-hit rate of the full collection: about 5.4%.
aDG glyco act – increases alpha dystroglycan glycosylation; Pro5-aDG cells, alpha-DG glycosylation AlphaScreen (IIH6); 0% Pro5, 100% B10-LARGE cell signal; activation, % at 10 µM; 0.22% of 360,000 active; AID 624168;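 active = activation of at least 8% versus controls, or a plate z-score of at least 8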;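 also: Pro5 are CHO cells carrying HIG-tagged alpha-DG that lacks glycosylation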
rCAG binder – binds r(CAG) RNA repeats | 1.3% of 370,000 active | inhibition, % at 3 µM | r(CAG) RNA repeat, TO-PRO-1 dye displacement fluorescence | AID 651821;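 active = inhibition above the plate cutoff, the mean of all test compounds on that plate plus 3 SD, cut at about 35% in these data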;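 also: 0% = DMSO alone and 100% = 100 µM mitoxantrone as full dye displacement; higher means more dye released from RNA so lower well fluorescence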
APOBEC3G inh – inhibitors of human APOBEC3G DNA deaminase | inhibition, % at 20 µM | 0.28% of 330,000 active | recombinant A3G, ssDNA deamination FAM/TAMRA fluorescence | Q9HC16;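 active = inhibition of at least 40% at 20 µM, with no more than 30% in the related APOBEC3A deaminase screen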;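 also: plate controls were DMSO wells with A3G for no effect and wells lacking A3G enzyme for full effect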
Target sequence (Q9HC16 whole entry, looked up): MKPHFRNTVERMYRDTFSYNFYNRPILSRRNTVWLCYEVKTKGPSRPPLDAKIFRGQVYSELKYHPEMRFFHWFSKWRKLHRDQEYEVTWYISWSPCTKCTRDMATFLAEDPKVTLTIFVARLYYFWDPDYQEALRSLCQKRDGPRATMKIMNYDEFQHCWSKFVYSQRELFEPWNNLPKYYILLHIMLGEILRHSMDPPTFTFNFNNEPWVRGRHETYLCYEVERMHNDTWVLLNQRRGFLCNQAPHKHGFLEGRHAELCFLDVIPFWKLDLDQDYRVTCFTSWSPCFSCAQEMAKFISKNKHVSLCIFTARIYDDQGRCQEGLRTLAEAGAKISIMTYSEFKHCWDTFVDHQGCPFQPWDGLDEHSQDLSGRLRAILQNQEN
ALR H2O2 inh – inhibitors of human sulfhydryl oxidase ALR; P55789; purified ALR, DTT oxidation, H2O2 HRP-luminol luminescence; inhibition, % (test concentration not listed); 3.8% of 290,000 active;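 active = mean replicate inhibition above about 79%, with every replicate also reaching it, limit read from the data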
A3A deaminase – human APOBEC3A DNA deaminase inhibition | recombinant A3A, FAM/TAMRA ssDNA deamination fluorescence | P31941 | inhibition, % at 20 µM | 0.41% of 330,000 active;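 active = at least 40% inhibition at 20 µM here, with at most 30% in a related deaminase screen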;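 also: plate controls were A3A with DMSO for no effect and wells lacking A3A enzyme for full effect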
Target sequence (P31941 whole entry, looked up): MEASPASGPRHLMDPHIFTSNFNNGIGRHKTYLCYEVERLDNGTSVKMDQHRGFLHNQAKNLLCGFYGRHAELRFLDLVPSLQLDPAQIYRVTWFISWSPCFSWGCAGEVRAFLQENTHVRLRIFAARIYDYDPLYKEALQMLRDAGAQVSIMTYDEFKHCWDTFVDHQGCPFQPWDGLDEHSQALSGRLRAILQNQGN
PHOSPHO1 inh – inhibitors of human PHOSPHO1 phosphatase. Q8TCT1. recombinant PHOSPHO1, absorbance phosphatase assay. inhibition, % at 13.3 µM. 1.1% of 290,000 active. AID 1565; in the data active = inhibition above about 60%
* = called active by the depositor; ? = inconclusive; . = no result shown.

SMILES | aDG glyco act | rCAG binder | APOBEC3G inh | ALR H2O2 inh | A3A deaminase | PHOSPHO1 inh
CCCn1c(=O)c2ccccc2n2c(SCC(=O)c3cc(C)n(CC4CCCO4)c3C)nnc12 (configuration not stated) | . | . | . | . | . | 66*
COc1cc(C(=O)ON=C2C(C)=CC(=O)C=C2C)cc(OC)c1OC | 0 | 1 | -2 | 99* | -1 | 16
Cc1ccc(CSc2nnc(-c3n[nH]c4c3CCC4)n2N)cc1 | . | 2 | . | . | . | .
CCc1ccccc1N1C(=O)CC(N2CCc3ccccc32)C1=O (configuration not stated) | 0 | -3 | 3 | 99* | 1 | 15
CCOC(=O)c1ccc(NC(=O)CSCC(=O)OCC(=O)c2ccccc2)cc1 | 0 | 3 | 3 | 100* | 1 | -12
CCCCCCC(=O)Nc1nc(C)c(-c2csc(Nc3ccccc3OC)n2)s1 | 0 | 25 | -9 | . | -3 | 79*
CC(Oc1ccc2c(c1)oc(=O)c1ccccc12)C(=O)NCCCN1CCOCC1 (configuration not stated) | 0 | -7 | 3 | -2 | 0 | 18
NC(=Nc1ccc(N)cc1)C(N)=Nc1ccc(N)cc1 | 0 | 13 | -1 | 99* | -2 | 25
CC(C)(C)S(=O)(=O)/C(C#N)=N/Nc1ccc(Cl)cc1 | 0 | 22 | 0 | 99* | 0 | -4
COc1ccc(C(=O)Nc2ccccc2C(=O)O)cc1Cl | 1 | 7 | -1 | 52 | 1 | -7
Nc1nc(C(=O)N2CCOCC2)nn1C(=O)c1ccc(Cl)cc1 | 0 | -2 | -2 | 86* | 0 | -6
CC(COc1cccc(Cl)c1)CN1CCC(C(O)(c2ccccc2)c2ccccc2)CC1 (configuration not stated) | . | 3 | . | . | . | .
Cc1cc(C)cc(NC(=O)CSc2nc3c(c(=O)[nH]2)CN(Cc2ccc(F)cc2)CC3)c1 | 0 | 24 | -9 | -32 | -1 | 3
COc1ccc(NC(=O)NNC(=O)CCn2nc(C)c([N+](=O)[O-])c2C)cc1OC | . | 1 | . | . | . | .
CCCCS(=O)(=O)/C=C\C=C/S(=O)(=O)CCCC | -1 | . | 2 | 98* | 2 | 7
CCOc1ccccc1NC(=S)N1CCN(c2ccccc2)CC1 | 0 | -2 | -2 | 98* | -9 | 40
COc1ccc(Cn2ccnc2SCC(=O)Nc2cccc(NC(C)=O)c2)cc1 | 0 | 3 | 3 | 98* | 6 | 7
COc1ccc(N2CCN(CC(=O)N3N=CCC3c3ccccc3)CC2)cc1 (configuration not stated) | 0 | 0 | -5 | 84* | 0 | -25
Cc1ccc(SCC(=O)Nc2nccs2)cc1 | 0 | 0 | 2 | -8 | 2 | 4
CC[n+]1c(/C=C/c2cc([N+](=O)[O-])ccc2O)ccc2ccccc21 | 1 | 9 | -11 | -50 | 7 | -7
O=C(CSc1ccc(Cl)cc1)Nc1ccc(N2CCN(C(=O)c3ccco3)CC2)cc1 | 1 | 6 | -2 | -16 | -2 | 14
CC(C)(C)c1csc(NC(=O)c2c(F)c(F)c(F)c(F)c2F)n1 | 2 | -5 | -6 | 98* | -8 | .
NS(=O)(=O)c1ccc(Nc2nc(-c3ccc(O)cc3)cs2)cc1 | 0 | 8 | -4 | ? | 3 | 9
COc1ccc(NC(=O)c2ccc(-n3c(C)ccc3C)cc2)c(OC)c1 | 1 | 11 | -3 | . | 3 | 20
Cc1ccccc1Nc1nc(Cl)nc(NC(C)(C)C)n1 | 0 | -3 | . | . | . | .
SMILES | aDG glyco act | rCAG binder | APOBEC3G inh | ALR H2O2 inh | A3A deaminase | PHOSPHO1 inh
COc1cccc(-c2nc(CCl)cs2)c1 | 0 | 1 | -1 | 99* | 1 | 4
CC(=O)c1ccc(NCC(=O)N2CCN(c3ccccc3)CC2)cc1 | 0 | -2 | -1 | 6 | 19 | 98*
CCC1CCCCN1S(=O)(=O)c1ccc(NC(=O)c2nc(S(C)(=O)=O)ncc2Cl)cc1 (configuration not stated) | -1 | 4 | -4 | 77* | -3 | 2
Nc1ccc(Nc2nc3ccccc3[nH]2)cc1 | 0 | 12 | -5 | 42 | 0 | 9
Cc1ccccc1C(=O)NNC(=S)NC(=O)c1ccccc1 | 1 | 3 | 2 | 98* | 6 | -10
CC[C@@H]1C=C(C(=O)O)[C@H](c2ccc(C)cc2)N1S(=O)(=O)c1ccc(C)cc1 | 0 | 9 | -8 | . | -5 | .
Fc1cccc(Cl)c1CSc1nnc(CNc2ccccc2)o1 | 0 | -2 | -7 | 21 | 8 | 22
Cc1cc(SCC(=O)OC/C(O)=C(\C#N)c2nc3ccccc3[nH]2)c(C)cc1Br | -1 | 9 | -7 | 38 | 2 | 34
CCOC(=O)C1=CCN(S(=O)(=O)c2ccccc2F)C1c1ccc(Br)cc1 (configuration not stated) | . | -2 | . | . | . | .
CC(=O)N1CCN(c2ccc(NCc3ccco3)cc2)CC1 | 0 | 2 | -9 | 99* | -4 | .
Cc1cc(C)c2sc(N(CCN(C)C)C(=O)c3cc(Cl)sc3Cl)nc2c1 | 0 | 6 | 1 | -2 | 5 | -17
COc1ccc(CNC(=O)C(=O)c2cn(CC(=O)N3CCCC3)c3ccccc23)cc1 | 0 | 0 | -8 | -4 | 0 | 24
Cc1ccccc1S(=O)(=O)N1CCCc2nc(-c3ccc(Br)cc3)ccc21 | . | 4 | . | . | . | .
CCCc1cc(=O)[nH]c(SCc2ccccc2)n1 | 0 | 1 | -6 | . | 1 | -27
Cc1noc(C)c1S(=O)(=O)NC(=O)C1(C)CCN1C(=O)c1ccccc1CCc1ccccc1 (configuration not stated) | 0 | 31 | . | . | . | .
COc1cc(OC)cc(C(=O)Nc2cccc(C(C)=O)c2)c1 | 0 | 3 | -4 | -7 | -1 | -7
COc1ccc(N2CCN(C(=O)CN(Cc3ccccc3)S(C)(=O)=O)CC2)cc1 | 0 | -11 | -5 | 86* | -4 | 5
CCOc1ncccc1C(=O)Nc1ccc(S(=O)(=O)Nc2nccs2)cc1 | 0 | 26 | -6 | 2 | -9 | 25
CCCCc1cc(=O)oc2cc(C)cc(OCC(=O)NC(Cc3ccc(Cl)cc3)C(=O)O)c12 (configuration not stated) | 3 | 40* | -5 | . | 2 | 19
CC(=O)c1c(CC(=O)O)[nH]n(-c2nc3ccccc3s2)c1=O | 0 | 10 | 5 | 97* | 15 | 15
